# Laboratory results: the OligoGym collection
# Molecular target: ZNF135
# Experiment: pooled miR-30 sensor sort-seq; sequence = guide strand
# Conditions: shRNA
# Also: reference of the scale not given here.
row,Sequence,sensor-assay potency score (higher = more potent)
1,TTGCTTTAGAACTGACAGTTTG,-1.45
2,TCTCATTTCTGGAACACTCTGC,0.253
3,ATGAATATCAGAGTCAACCTGC,0.469
4,TTTCTCATGTGTATGATTGGGT,0.467
5,TTAGAACTGACAGTTTGACTTT,-0.0207

# Molecular target: ZNF146
# Experiment: as above
# Conditions: shRNA
row,Sequence,sensor-assay potency score (higher = more potent)
1,TTTCTAATGAAAGCTTTCCCAC,-1.05
2,TCCACAAACATTGCATTCGTAA,-1.11
3,TTAAAGTTAACCTCATTCGTGG,0.427
4,TTAACCTCATTCGTGGTGCTTT,-0.543
5,TTTTATGAGGTACTTCTTCTGG,-0.457
6,TTACATTCGAAAAGCTTCTCGC,-0.0579
7,TTTATGAGGTACTTCTTCTGGC,0.438
8,TTCCACAAACATTGCATTCGTA,0.428
9,TTTATCACCTGAATGAATCCTC,0.519
10,ATGTTTAATGACATACTGCTTT,-0.84
11,TTGGATTTGCCACTGAAGGTTT,-0.469
12,TTGAGAACTGAGAGAAAGCTTT,-0.35
